Shown are actives, neighbours in structure and some others; about 2.6% of the full set was active somewhere.
TGFb SMAD3 inh: TGF-b pathway inhibition | HepG2 CAGA-GFP TGF-b/SMAD3 reporter, GFP fluorescence, 18 h; TGF-beta stimulated, 500 pg/mL final | Potency, µM (highest dose often 46.1 µM), most hits filed as inhibitors | 1.2% of 410,000 active | AID 588855; also: nearly all actives have a fitted effect of over 65% in size
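Inhibition was scored as loss of TGF-beta-induced (500 pg/mL final, 18 hours, 37 degrees C) GFP in HEPG2 cells carrying a CAGA-GFP reporter, in DMEM with 1% FBS. Well GFP was summed per cell; Activity was normalised to unstimulated and stimulated DMSO wells, then concentration-response fitting.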
HepG2 viability: HepG2 cytotoxicity, counter-screen for TGF-b inhibitors; Potency, µM (titrated, usually from 46.1 µM), most hits filed as cytotoxic; HepG2 CAGA-GFP viability, ATP luminescence, 18 h; AID 588856; 0.76% of 410,000 active
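CellTiter-Glo luminescence gave cytotoxicity after 18 hours at 37 degrees C. The cells were HepG2 CAGA-GFP in 1% FBS DMEM, stimulated with 500 pg/mL TGF-beta after compound addition. %Activity was normalised to no-cell wells (complete cell-killing) and DMSO (no toxicity), and curves were fitted and classified.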
ATXN2 expr inh: inhibitors of ATXN2 expression | HEK-293 ATXN2-luciferase reporter, luminescence, 24 h | 0.72% of 360,000 active | AID 1745845 | Potency, µM (doses to about 57 µM), hits mostly inhibitors; also: nearly all actives have a fitted effect of over 55% in size
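qHTS (up to 57 uM final) was run with 24 h compound exposure of reporter cells at 37 °C. Each well was multiplexed: SteadyGlo luminescence measured ATXN2-luciferase expression after a fluorogenic Gly-Phe-AFC viability readout (25 uM final).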
Giardia killer: kills Giardia lamblia. AID 540267. Giardia lamblia trophozoite viability. activity change, % at 7.66 µM, hits read low. 0.15% of 340,000 active; in the data active = activity change below about -80%; inconclusive = between about -30% and that limit;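 also: parasites exposed to compound for two days anaerobically before the ATP read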
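Each well holds 100 Giardia trophozoites and compound. After two days (48 hrs) at 37 deg C in anaerobic conditions, ATP is quantified by luminescence.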
uPA surface inh: inhibitors of cell surface uPA generation | 0.31% of 330,000 active | cell surface uPA generation assay, qHTS | AID 540303 | Potency, µM (top dose mostly 38.3 µM), actives largely listed as inhibitors; active = well fitted inhibition curve with a large enough effect; inconclusive = small, poorly fitted or top-dose-only effect; inactive = no such curve, though single readings can be large or run the other way; tested in mouse RAW 264.7 cells; also: nearly all actives have a fitted effect of over 55% in size
ATXN viability: cell viability loss in ATXN counter-screen | S2 cells (HEK-293 line with an ATXN2-luciferase reporter) viability, CellTiter-Fluor protease fluorescence, 24 h | Potency, µM (highest dose often 56.7 µM), most hits filed as cytotoxic | 0.49% of 400,000 active | AID 651635; also: nearly all actives have a fitted effect of over 40% in size
A number is an active result; 0 = inactive; ? = inconclusive; - = no result given. Unless noted, calls follow the shape of the dose curve; as a rule, active = well fitted curve in the direction sought with a large enough effect; inconclusive = small, poorly fitted or top-dose-only effect, or another doubt; inactive = no such curve, though single readings can be large; an effect the other way counts as inactive or inconclusive.

SMILES	TGFb SMAD3 inh	HepG2 viability	ATXN2 expr inh	Giardia killer	uPA surface inh	ATXN viability
COC(=O)c1nn(-c2ccc3c(c2)CCN3C(C)=O)cc1O	0	0	?	-87	-	0
COc1cccc(CN2CCC(n3cc(C(=O)NC4CCCC4)nn3)CC2)c1O	-	-	-	-	-	0
Clc1ccc(NCc2nc3ccccc3n2CCOc2ccccc2)cc1	?	0	0	-	-	0
Cc1ccc(S(=O)(=O)Nc2cccc3ncccc23)cc1	0	0	0	0	0	0
C=C(C)COc1ccc(-c2[nH]ncc2-c2ccc(Br)cc2)c(O)c1	20µM	0	?	0	0	?
C=CCn1cc(C(=O)NCCOC)c(=O)c2cc(S(=O)(=O)N3CCCCCC3)ccc21	?	10µM	-	0	0	0
Cc1ccc(-n2cc(-c3ccccc3)c3c(NC4CCCC4)ncnc32)cc1	?	0	-	-	-	-
Cn1c(C2CCC2)nc2cc(C(=O)N3CCOc4ccccc4C3)cc(NC(=O)C3CCCO3)c21 (stereo not drawn)	-	-	-	-	-	0
CCN1CCN(c2ccc(NC(=O)c3cc4ccccc4cc3OC)cc2C)CC1	?	0	?	0	11.2µM	?
CC1(Cc2ccc(OC(F)(F)F)cc2)C(=O)Nc2c(Cl)ccc(Cl)c21 (stereo not drawn)	16µM	0	?	-	-	?
COC(=O)C(=Cc1ccc(OCc2ccc([N+](=O)[O-])cc2)c(OC)c1)C(=O)OC	?	0	?	0	0	?
O=C(O)/C=C/C(=O)c1c(-c2ccccc2)[nH]c2ccccc12	12.6µM	0	0	0	0	0
Cc1cccc(-n2cc(CN(C)Cc3nccn3C)c(-c3cccc(F)c3)n2)c1	0	0	-	0	0	?
CCCCN(CCCNC(=O)c1ccc2c(c1)NC(=O)CN2C)c1ccccc1	?	15.8µM	-	-	-	17.8µM
O=[N+]([O-])c1cccc(-c2cc3ccccc3[nH]2)c1	0	0	0	0	0	0
Cc1ccc(-c2noc(CCC(=O)NCCN3CCN(Cc4ccccc4)CC3)n2)cc1	0	1.26µM	0	0	0	0
COC(=O)CN1CCC(=O)c2ccccc2S1(=O)=O	0	0	-	0	-	-
CCN(C(=O)C(=O)c1c(C)[nH]c2ccccc12)c1ccccc1	0	0	-	-	-	-
Cc1ccc(Nc2nccc(N(C)c3ccc4c(C)n(C)nc4c3)n2)cc1S(N)(=O)=O	-	-	0	-	-	?
CC(C)(C)c1cc(C(=O)N2CCc3ccccc3C2)ccn1	0	0	0	0	7.94µM	0
COc1ccc(C(=O)C[n+]2ccccc2Cl)cc1	?	0	-	-	-	-
COc1cc2c(c(OC)c1OC)-c1ccc(N(C)CC(OC)OC)c(=O)cc1[C@@H](NC(C)=O)CC2	?	0	0	0	0	0
O=C(Nc1ccc2c(c1)OCCO2)NC1(C(F)(F)F)Oc2ccccc2O1	0	0	0	0	2.51µM	0
O=C(O)c1ccc(OCCN2CCCCC2)cc1	-	-	0	-	-	0
COc1cc(-c2cnc3ccccc3c2)cc2c1OCCN(S(=O)(=O)C[C@]13CC[C@H](CC1=O)C3(C)C)C2	-	-	-	-	-	0
SMILES	TGFb SMAD3 inh	HepG2 viability	ATXN2 expr inh	Giardia killer	uPA surface inh	ATXN viability
COc1ccc(N=C2S/C(=C\c3ccc(Cl)c([N+](=O)[O-])c3)C(=O)N2CCN(C)C)cc1	?	0	-	0	?	10µM
Cc1ccc(CN2CCOc3ccc(C(C)(O)COc4ccccc4)cc3C2)o1 (stereo not drawn)	-	-	-	-	-	0
Cc1ccc(S(=O)(=O)Nc2ccc(O)c3ncccc23)cc1	?	0	0	0	7.9µM	?
COc1ccc(-c2ccc3c(c2)S(=O)(=O)c2cccc(C(=O)N4CCN(C5CCCCC5)CC4)c2C3=O)cc1OC	0	0	0	?	3.16µM	?
C1=Cc2ccccc2/C1=C\c1cc2c3c(c1)CCCN3CCC2	0	0	-	-	-	-
COc1ccccc1N1CCN(S(=O)(=O)CCNC(=O)Cc2ccc(F)cc2)CC1	0	0	0	0	7.1µM	0
COc1ccc(CC(=O)N2CCc3cc(OC)c(OC)cc3C2COc2ccc(OC)cc2)cc1 (stereo not drawn)	0	0	0	-	-	0
CCN(CC)S(=O)(=O)c1ccc(N2CCOCC2)c(NC(=O)c2cccc3c(=O)c(C)c(-c4ccccc4)oc23)c1	0	0	-	0	4.47µM	0
COc1ccccc1C1c2ccc3ccccc3c2Oc2ncn(CCN(C)C)c(=N)c21 (stereo not drawn)	?	16µM	25µM	0	0	22µM
CC(C)c1ccc2oc(-c3ccc(Cl)c(NC(=O)Cc4ccccc4)c3)nc2c1	0	0	0	-	-	0
O=C(CSc1nc2nn(-c3ccccc3)c(=O)c-2c2n1CCCCC2)Nc1ccccc1[N+](=O)[O-]	?	0	0	0	0	0
CCOc1cc(/C=C2\CN(CC)C/C(=C\c3ccc(O)c(OCC)c3)C2=O)ccc1O	5.62µM	8.91µM	?	?	0	?
CC(C)C1(C)NC(c2ccc3c(c2)OCO3)=CC(c2ccccc2O)N1 (stereo not drawn)	0	0	-	0	-	-
COc1ccc(CC(N)c2csc(NC(=O)c3ccccc3OC)n2)cc1 (stereo not drawn)	0	0	22.4µM	-	-	?
COC(=O)C(Cc1ccccc1)NS(=O)(=O)c1cc(Br)ccc1Br (stereo not drawn)	0	0	-	0	-	-
CC1CCC(C(C)C)C(OC(=O)CSc2nccc(=O)[nH]2)C1 (stereo not drawn)	0	0	0	0	-	0
COc1ccc(NC(=O)C2Cc3c(-c4ccc(Cl)cc4)ccnc3O2)cn1 (stereo not drawn)	0	0	?	-	-	3.55µM
CCOC(=O)c1ccc(NC(=O)C(CC)Sc2nc3ncccc3o2)cc1 (stereo not drawn)	-	0	-	-	-	-
Cc1ccc2c(c1)C(=O)C(=O)N2Cc1ccc(C(F)(F)F)cc1	15.8µM	17.8µM	?	0	3.55µM	28.2µM
Cc1ccccc1CN1C(=O)C(O)(c2c[nH]c3ccccc23)c2cc(Cl)ccc21 (stereo not drawn)	15.8µM	11.2µM	0	-	-	0
O=C(c1ccc([N+](=O)[O-])o1)N1CCCCCC1	?	0	0	-90.9	0	0
O=C(CCCN1C(=O)/C(=C/c2cccc(Br)c2)SC1=S)N1CCOCC1	0	0	0	0	0	0
Cc1cc(C)c2c(c1)/C(=C/C(=O)c1ccc(Br)s1)C(=O)N2	0	0	17.8µM	0	0	?
CS(=O)(=O)Nc1cccc(NC(=O)c2cccc3c(-c4cccc(C(N)=O)c4)coc23)c1	0	0	?	-	-	0
c1ccc(CNc2ncnc3nc(N4CCOCC4)[nH]c23)cc1	0	0	-	0	-	-
